Assay results reported in PubChem BioAssay (EPA / NIEHS).
Inconclusive results are not listed. Active and inactive are the calls of the source. The calls were made as follows: active = hit-call score of the fitted dose curve at least 0.9, where 1 is the maximum; inconclusive = response in the unintended direction; inactive = score below 0.9.

Molecular target: human Vitamin D Receptor (VDR), VDR (gene 7421) (UniProt P11473)
Assay: ATG_VDR_TRANS: Attagene TRANS-FACTORIAL HepG2 Assay for human Vitamin D Receptor (VDR) (AID 2283022)
In short: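 Transactivation by an exogenous VDR-Gal4 chimera in transiently transfected HepG2 cells was measured as reporter transcript level 24 hours after chemical treatment. RT-PCR products were analysed by capillary electrophoresis and fitted in the positive direction relative to DMSO.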

human Vitamin D Receptor (VDR), VDR (gene 7421), sequence (P11473 whole entry, looked up): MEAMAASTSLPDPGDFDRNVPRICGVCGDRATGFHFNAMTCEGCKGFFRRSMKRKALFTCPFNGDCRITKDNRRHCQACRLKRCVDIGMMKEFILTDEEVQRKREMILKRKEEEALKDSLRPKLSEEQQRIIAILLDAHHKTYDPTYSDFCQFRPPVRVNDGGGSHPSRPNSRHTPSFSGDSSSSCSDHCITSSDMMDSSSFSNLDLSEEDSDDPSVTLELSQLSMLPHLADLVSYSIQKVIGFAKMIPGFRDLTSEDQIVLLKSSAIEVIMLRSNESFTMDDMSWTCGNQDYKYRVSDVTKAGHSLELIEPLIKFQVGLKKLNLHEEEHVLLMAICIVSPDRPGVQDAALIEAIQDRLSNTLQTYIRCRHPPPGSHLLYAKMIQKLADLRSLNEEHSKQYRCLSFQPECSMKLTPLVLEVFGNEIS

Structure (SMILES) | outcome
CCCCCCOC(C)=O | inactive
CC(=O)c1cccnc1 | inactive
CCCC[N+](C)(CCCC)CCCC | inactive
CCC(C)(CCCC(C)C)OC(C)=O (stereo unspecified) | inactive
C=C(C)C(=O)OCCC(C)OC(=O)C(=C)C (stereo unspecified) | inactive
CCCC1CCC(=O)CC1 | inactive
Brc1cc(Br)cc(Br)c1 | inactive
Cc1cccc(C)c1 | inactive
Cc1cc(N)n(-c2ccccc2)n1 | inactive
CCCCOCC(C)OCC(C)O (stereo unspecified) | inactive
CC(C)(C)C1CCC(O)CC1 (stereo unspecified) | inactive
CC(C)(C)c1ccc(S)cc1 | inactive
C=CCOC(=O)/C=C\C(=O)OCC=C | inactive
C=C(C)C(=O)OCCN(C)C | inactive
CC(=O)CCc1ccc(O)cc1 | inactive
CCCCC(CC)COCCO (stereo unspecified) | inactive
Nc1cc([N+](=O)[O-])ccc1C(=O)O | inactive
CC(=O)c1ccc(O)cc1 | inactive

Structure (SMILES) | outcome
CC1=CC(O)CC(C)(C)C1 (stereo unspecified) | inactive
CC(C)N(c1ccccc1)C(C)C | inactive
C/C=C(\C)C(=O)OC/C=C(\C)CCC=C(C)C | inactive
O=C(OCc1ccccc1)c1ccccc1O | inactive
c1coc(CNc2ncnc3nc[nH]c23)c1 | inactive
NNC(=O)OCc1ccccc1 | inactive
COc1ccc(OC)cc1 | inactive
CN(C)C(=O)Nc1ccccc1 | inactive
C=CCCCCCCCCC(=O)OCC | inactive
CCCCCCCCCCOC(=O)c1ccccc1C(=O)OCCCCCCCC | inactive
N#CCCNCCC#N | inactive
C=C(C)C(=O)OCCOCCOC(=O)C(=C)C | inactive
CC(C)COC(=O)c1ccccc1 | inactive
OC[C@@H](O)[C@H](O)[C@@H](O)[C@@H](O)CO | inactive
CCOC(=O)CC(C)C | inactive
NC(=O)c1cccnc1 | inactive
CCC(=O)OC/C=C(\C)CCC=C(C)C | inactive
C=C1CC[C@H]2O[C@]2(C)CC[C@@H]2[C@@H]1CC2(C)C | inactive
